# The campaign covered roughly 31,000 sequences. About 1,400 (4.5%) were called active. Only a selection was taken, and actives are over-represented in it overall. Unmarked numbers belong to inactive results.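 Rule for the calls: active = median seed-adjusted z-score above 1 or below -1; inactive = the rest.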
# Experiment: Novel Modifiers of Survival Motor Neuron (SMN) Protein: Gene Identification via Genome-wide siRNA Screen;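 note: luminescence tracks full-length SMN protein made from the SMN2 reporter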
# Conditions: HEK293T SMN2-luciferase reporter, siRNA knockdown, 72 h; actives lie on both sides
# Excerpt: Spinal muscular atrophy (SMA) is the most common neuromuscular autosomal recessive disorder and one of the leading genetic causes of infant death. SMA results from mutations inducing loss of function or deletion in the survival of motor neuron-1 gene (SMN1), leading to deficiency of the survival motor neuron (SMN) protein. Although a second nearly identical gene, SMN2, is retained in humans, its expression primarily produces an aberrantly spliced isoform that is largely unstable and quickly degraded. We performed a genome-wide RNAi screen using a cell-based reporter assay to identify genes and pathways that modulate SMN protein stability. The screen identified over 200 genes that led to the greatest increase or decrease in luciferase expression.
# Using HEK293T cells stably expressing a luciferase reporter that combines the promoter and splicing based cassettes in tandem with the major portion of the native SMN2 cDNA with luciferase, we performed a genome-wide RNAi screen to identify modulators of SMN protein levels. Luciferase is expressed when full-length SMN protein is generated with luminescence signal proportional to SMN protein levels. Our luciferase-based reporter assay was used to screen Ambion Silencer Select Human Druggable Genome siRNA library (10418 genes, 3 unique siRNAs per gene) using lipid-based reverse transfection.
# Briefly, 1 pmol of each siRNA was spotted to a well of a 384-well plate (Corning, Corning, NY) and 20 microL of serum-free DMEM containing […] of Lipofectamine RNAiMax (Life Technologies, Carlsbad, CA) was then added to each well. Transfected cells were maintained at 37 degrees C in 5% CO2 for 72 hours, 20 microL of ONE-Glo Reagent (Promega) was added to wells for luciferase quantification. Raw luminescence reads were normalized to Ambion(R) Silencer(R) Negative Control #2 siRNA, then log10 transformed. A robust statistical measure of median absolute deviation (MAD) to standardize siRNA activities from each screen. Common Seed Analysis was used to help prioritize clean hits as opposed to those appearing to arise from seed based off-target effects. Candidate modulators were defined as the genes having a MAD score greater than 1.0 or less than -1.0.
row,Sequence,median seed-adjusted z-score
1,AGAAUGACAGGGUCCAGAATT against OGFR,-0.565
2,CCACGUGUCUAACACCAAUTT against KRT79,0.338
3,GCAUCGACGUGAUCACCAUTT against GPR26,-1.33 (active)
4,AGAUUAAGGAUAUGGAUGATT against CHRNA9,-0.454
5,CCACCGAGCUAACAUCUGATT against MFAP3L,1.03 (active)
6,GGGACUUCAUGUUCGAGCATT against DNAI2,0.12
7,GAACUUCAUAGUACAGCGATT against CTNNAL1,0.229
8,GACCUGGGCUUAGACAGUUTT against NDUFAB1,-0.282
9,ACUUUGCCUUCAAGCUCUATT against SERPINA13,-0.403
10,GAAGAUAUGCAACAGCCUATT against UNC5B,-0.0207
11,CCGGGUUAAUUACCACCUUTT against MTHFR,0
12,UGGUGUCAGUGGAUCGCUATT against GPR101,-0.265
13,GGGACUAACAUGUACAACATT against PCDH24,0.345
14,CCGCAGUUCUAGGUCCAAUTT against ABCC2,-0.0464
15,GUGAAGAAGUUGCUUAUUATT against MAST1,-0.0897
16,GAUUCCCUGCAUCAACUAATT against SQLE,-1.14 (active)
17,CCGUGCUGACCUCCAAAUATT against HBA1,-1.03 (active)
18,ACCGAGACCUCAAACCUGATT against PSKH1,-2.03 (active)
19,GUAGGUGAGUGGAAAUUCATT against DRD2,-0.0273
20,GCUAUAAGGUGGAACGGCATT against POLR2A,-3.81 (active)
21,CAGUGUCCCUAUGAAGGGATT against SRMS,-1.58 (active)
22,GAGAUUCAAAGAAUAGUAATT against RASSF6,-0.592
23,GUAUCUGCGAGGACGAAAATT against RNF113B,-0.228
24,GAGAGAUCAUUGCAAAGCATT against HNRNPM,0.499
25,AGAUCAAGCUCCUCAACAATT against KRT4,0.336
26,CAAUCCUGACUCAAACUAATT against RAG2,0.138
27,GGGUUUAACUGGGAACUCUTT against GALNT8,-0.283

row,Sequence,median seed-adjusted z-score
1,CGGAUAUUCCUGAACGCAATT against MARK3,0.271
2,CACAGUGUUUGAGAACUAUTT against RHOA,-0.219
3,GGUAAUAAAUGGGUUGGAATT against PTGR2,0.14
4,AGCCUGCGGUUUUCUGUAUTT against SYT12,-0.329
5,CGAGAAUGACUAUCUUCAATT against STK32C,-0.311
6,CGGCUAUGACAAGUCAAUATT against PKDREJ,0.376
7,GCCCAUUAAUAUUAUAGGUTT against LAP3,0.0175
8,GGCCGUGGAUCAUCACUAUTT against FLJ16165,-0.404
9,CACCUCCGAUAAGCCCUAUTT against ZIC2,-0.162
10,UCAAGGCCCUGUGCGCUAATT against PPP4C,1.15 (active)
11,GCUCAGUAUUUAAACAUCATT against COL9A2,0.0208
12,CAUUCGCAAAGGAUCGUGATT against PAPSS2,-0.201
13,CACGAGGAGUGGACAAUAUTT against UCK1,-0.599
14,GCAUUGACUUGGGUGAAGATT against GPR101,-0.265
15,ACAGGCCUGUGAAACCCUATT against PEX5,-0.0414
16,UGCACGAUCUUCUACCCAATT against TKTL1,-0.495
17,GGCAUGACCUCAUCACAGUTT against RNASE7,1.07 (active)
18,CGCUCCUUGUCAAAAGAAATT against KCNS3,0.103
19,GGGAUUAUCUUGCUUCCAATT against LPCAT2,0
20,CGUAAAUCCCUAAUCUUUATT against FOXJ1,-0.553
21,GCCCAGAGACUAUUCAGUATT against SF3A3,-2.1 (active)
22,CCAGUGUACUCAGUCUAUUTT against STAM2,-0.24
23,AGAGGUUUGGCAGAAAUACTT against NPFF,-0.631
24,GGAACUUGGUUGUAGAGCUTT against SVIL,0.0852
25,GAAGAACUCGAUCAGCUAATT against MYH4,-1.8 (active)
26,GCAAGAUGAUUUUAUCUCUTT against CDA,0.471
27,CUAAUUCAACAUUACAUCATT against ZNF550,0.131
